# Results filed as inconclusive are left out. A call without a number means that no potency is given here. A number with no mark means an inactive call. Active and inactive are the calls of the source. Calls follow the shape of the dose curve; as a rule, active = well fitted activation curve with a large enough effect; inconclusive = small, poorly fitted or top-dose-only effect; inactive = flat fitted curve, though single readings scatter.
# Assay: Primary redox qHTS assay for identification of artifact compounds. (AID 1845223)
# Details: Amplex Red/HRP redox cycling with DTT, fluorescence; series mostly up to 53.8 µM
# Method in brief: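 Redox-cycling detection via DTT (250 uM final) oxidation coupled to Amplex Red (25 uM)/HRP (250 mU/mL) in HBSS. 15 min preincubation plus 30 min after DTT, room temperature. Ex/Em 525/598 nm; 4-parameter Hill fit against DMSO and 10 uM DA3003.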
Compound,Potency,redox activity (% of DA3003)
COc1ccc(C2OCC3C(c4cc(OC)c5c(c4)OCO5)OCC23)cc1OC (centres undefined),inactive,–
C[C@@]1(O)[C@H](O)[C@@H](CO)O[C@H]1n1cnc2c(=O)[nH]c(N)nc21,inactive,–
COC(=O)C1=CO[C@@H](O[C@@H]2O[C@H](CO)[C@@H](O)[C@H](O)[C@H]2O)[C@H]2[C@@H]1C=C[C@]21C=C([C@H](C)OC(=O)/C=C/c2ccc(O[C@@H]3O[C@H](CO)[C@@H](O)[C@H](O)[C@H]3O)cc2)C(=O)O1,inactive,–
CC1(C)CC[C@]2(C(=O)O[C@@H]3O[C@H](CO)[C@@H](O)[C@H](O)[C@H]3O)CC[C@]3(C)C(=CCC4[C@@]5(C)C[C@H](O)[C@H](O[C@@H]6OC[C@@H](O)[C@H](O)[C@H]6O)[C@@](C)(CO)C5CC[C@]43C)C2C1 (some centres undefined),–,17.7% [at 11.5 µM]
C=C(C)C1CCC2(C(=O)OC3OC(COC4OC(CO)C(O)C(O)C4O)C(OC4OC(C)C(O)C(O)C4O)C(O)C3O)CCC3(C(=O)O)C(CCC4C5(C)CCC(=O)C(C)(C)C5CCC43C)C12 (centres undefined),–,7.53% [at 11.5 µM]
CSC(=O)OCC1=C[C@@H]2OC(=O)C3=CO[C@@H](O[C@@H]4O[C@H](CO)[C@@H](O)[C@H](O)[C@H]4O)[C@H]1[C@@H]32,inactive,–
CC1(C)COC(=O)[C@@H]1O[C@@H]1O[C@H](CO)[C@@H](O)[C@H](O)[C@H]1O,inactive,–
C/C(=C/CO)CC[C@H]1[C@]2(C)C[C@H](O)CC(C)(C)[C@H]2CC[C@]1(C)O,inactive,–
COc1ccc2[nH]c(S(=O)Cc3ncc(C)c(OC)c3C)nc2c1 (centres undefined),inactive,–

# — PubChem BioAssay (NCATS)
